Screens as filed in PubChem.
An excerpt weighted towards active compounds, which were near 1.6% of everything screened.
gsp antagonist = qHTS for Antagonists of gsp, the Etiologic Mutation Responsible for Fibrous Dysplasia/McCune-Albright Syndrome: qHTS; AID 624288, 2012; Potency, µM (highest dose often 76.9 µM), inactives show top-dose activity change, negative = inhibition, most hits filed as inhibitors; 340,000 tested, 0.4% active; gsp-mutant cells, cAMP HTRF, 30 min; calls by dose curve; cell line not stated here;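 further: intracellular cAMP measured with PDE inhibitor Ro 20-1724 present during compound exposure; potency means the concentration at half of the fitted maximal effect; on the % scale 0 is the no-effect control and ±100 the full control effect; nearly all actives have a fitted effect of over 65% in size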
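HTRF cAMP read-out (cAMP-d2 plus anti-cAMP antibody-K in lysis buffer, 30 min RT). Before lysis, cells are exposed to compounds with […] for 30 min at 37C in DPBS containing Ca/Mg, BSA and Tween 20.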
hERG WT inh = qHTS for Inhibitors of KCHN2 3.1: Wildtype qHTS | Voltage-gated inwardly rectifying potassium channel KCNH2 (Homo sapiens), Q12809 | U2OS, BacMam KCNH2, thallium flux FluxOr; active compounds read low | 340,000 tested, 0.37% active | activity change, % at 1.84 µM;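 active means maximum activity change below -70%; inconclusive means maximum activity change between -70% and -50%; inactive means maximum activity change above -50%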; further: on the % scale 0 is the no-effect control and ±100 the full control effect
Target sequence (Q12809 whole entry, looked up): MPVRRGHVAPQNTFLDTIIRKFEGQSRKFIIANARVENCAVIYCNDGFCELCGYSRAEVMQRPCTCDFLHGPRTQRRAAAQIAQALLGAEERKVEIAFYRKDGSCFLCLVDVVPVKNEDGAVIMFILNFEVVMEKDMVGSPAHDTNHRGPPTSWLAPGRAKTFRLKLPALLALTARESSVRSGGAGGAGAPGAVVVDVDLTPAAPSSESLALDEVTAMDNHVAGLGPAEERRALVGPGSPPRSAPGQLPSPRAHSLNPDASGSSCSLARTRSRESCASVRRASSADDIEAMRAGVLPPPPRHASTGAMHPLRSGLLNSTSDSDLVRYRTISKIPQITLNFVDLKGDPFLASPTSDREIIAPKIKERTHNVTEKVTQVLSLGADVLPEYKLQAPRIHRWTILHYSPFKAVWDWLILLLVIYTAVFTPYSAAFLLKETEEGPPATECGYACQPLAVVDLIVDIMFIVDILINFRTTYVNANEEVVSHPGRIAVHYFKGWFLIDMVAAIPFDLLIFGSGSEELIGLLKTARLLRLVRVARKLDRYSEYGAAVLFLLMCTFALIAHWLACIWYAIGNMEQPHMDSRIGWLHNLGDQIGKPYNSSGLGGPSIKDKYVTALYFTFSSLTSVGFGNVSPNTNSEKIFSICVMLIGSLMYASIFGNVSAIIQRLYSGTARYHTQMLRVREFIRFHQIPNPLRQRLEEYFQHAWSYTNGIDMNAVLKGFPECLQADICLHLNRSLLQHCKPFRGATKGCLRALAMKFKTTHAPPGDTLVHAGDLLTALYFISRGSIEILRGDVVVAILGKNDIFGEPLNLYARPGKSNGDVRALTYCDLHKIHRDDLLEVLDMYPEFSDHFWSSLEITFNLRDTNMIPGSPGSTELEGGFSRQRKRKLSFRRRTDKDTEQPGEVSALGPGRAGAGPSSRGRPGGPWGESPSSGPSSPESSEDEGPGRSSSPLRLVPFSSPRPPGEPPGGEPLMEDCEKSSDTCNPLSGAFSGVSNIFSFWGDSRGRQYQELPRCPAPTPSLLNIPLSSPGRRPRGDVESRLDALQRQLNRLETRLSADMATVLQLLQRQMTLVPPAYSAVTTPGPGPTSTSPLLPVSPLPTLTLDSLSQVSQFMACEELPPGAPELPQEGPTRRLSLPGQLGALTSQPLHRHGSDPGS
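U2OS cells were transduced with wild-type KCNH2 virus (2.03 x 10^8 / mL) for 4 h at room temperature, then cultured overnight at 37 C. Thallium flux was read with FluxOr dye. Rate constants were normalized to DMSO controls.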
Akt phos inh = HTS Assay for Inhibitors of Akt Phophorylation: Primary Screen. Neuro2A IGF-stimulated pAkt S473 HTRF, 20 min; active compounds read low. AID 651550, 2012. 360,000 tested, 0.32% active. activity change, % for hits at 50 µM; in the data active means activity change below about -80%; inconclusive means mostly about -51% to -80%; further: on the % scale 0 is the no-effect control and ±100 the full control effect
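Single-point screen (50 µM final compound) in Neuro2A cells stimulated 20 min with 6 nM IGF at 37 deg C. After lysis, Ser473-phosphorylated Akt read by HTRF (ex 330 nm, em 615/665 nm) as the 665/615 ratio.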
KCNH2 3.1 block = qHTS for Inhibitors of KCHN2 3.1: Mutant qHTS; Potassium voltage-gated channel subfamily H member 2, brain isoform KCNH2 3.1 (human); U2OS KCNH2 3.1, thallium flux FluxOr; active compounds read low; activity change, % (tested at about 1.8 µM); 340,000 tested, 0.95% active; AID 720553, 2013;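 active means maximum activity change below -70%; inconclusive means maximum activity change from -70% to -50%; inactive means maximum activity change above -50%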;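 further: thallium influx rate constant from kinetic fluorescence after stimulation buffer; on the % scale 0 is the no-effect control and ±100 the full control effect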
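Virally transduced U2OS (3.1 isoform, 4 h infection in dark at RT) → overnight 37 C → FluxOr + Red40 in HBSS/HEPES, 45 min → stimulation buffer, 2 min kinetic read → rate constant vs DMSO controls.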
gsp ag = qHTS for Agonist of gsp, the Etiologic Mutation Responsible for Fibrous Dysplasia/McCune-Albright Syndrome: qHTS; gsp mutant cells, cAMP HTRF, 30 min; Potency, µM (top dose mostly 76.9 µM), inactives show at the top dose activation (cAMP increase), actives largely listed as activators; 340,000 tested, 0.13% active; active means well fitted activation curve with a large enough effect; inconclusive means small, poorly fitted or top-dose-only effect, or another doubt; inactive means no such curve, though single readings can be large or run the other way; cell line not stated here;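 further: phosphodiesterase inhibitor Ro 20-1724 added with compounds to block cAMP breakdown; potency means the concentration at half of the fitted maximal effect; nearly all actives have a fitted effect of over 60% in size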
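Cells stably selected in G418 were plated at 2000/well, grown 16-24 hr, then given compounds in DMSO with the PDE inhibitor […] (300 uM solution added) for 30 min at 37C; cAMP was read by HTRF.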
GRP78 ERSR act = qHTS for Inducers of the Endoplasmic Reticulum Stress Response (ERSR) in Human Glioma: qHTS. U87-MG GRP78 promoter luciferase reporter, 16 h. 420,000 tested, 0.02% active. Potency, µM, without a hit: top-dose activation, hits mostly activators; active means well fitted activation curve with a large enough effect; inconclusive means small, poorly fitted or top-dose-only effect; inactive means no such curve, though single readings can be large or run the other way; further: potency means the concentration at half of the fitted maximal effect; series mostly up to about 76 µM; % of control where 0% means no effect; nearly all actives have a fitted effect of over 35% in size
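Stably transfected U87-MG human glioma cells carrying a GRP78-based luminescent sensor were seeded at 1000 cells/well, pin-dosed with compounds and incubated 16 h. Luciferase reagent was then added, and end-point luminescence was read after 10 min at room temperature.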
* = called active by the depositor; i = inactive; ? = inconclusive; . = no result given; [ ] = remark or other dose.

SMILES | gsp antagonist | hERG WT inh | Akt phos inh | KCNH2 3.1 block | gsp ag | GRP78 ERSR act
Cc1ccc(CN2CCC(c3cc(-c4ccc(Cl)cc4)n[nH]3)CC2)cc1 | 5% | -84* | i | -102* | 12%[15.4 µM] | -6%
O=C(O)c1cccc(NS(=O)(=O)c2ccc(Oc3ccc(S(=O)(=O)Nc4cccc(C(=O)O)c4)cc3)cc2)c1 | 3% | -144* | i | 1 | 13% | -4%
OC(COc1ccccc1)CN1CCCC1 (stereo not given) | 25% | 3 | i | 25 | -15% | -5%
CCc1cc(/C(Cc2csc(C)n2)=N/O)c(O)cc1O | -15% | 11 | -104%* | 9 | -18% | 1%
Cc1ccc(C(c2nnnn2Cc2ccccc2)N2CCN(Cc3ccccc3)CC2)cc1 (stereo not given) | -16% | -77* | i | ? | 2% | -7%
CCCSS/C(CCO)=C(/C)N(C=O)Cc1cnc(C)nc1N | . | . | . | . | . | -11%
CN(CCO)C(=O)c1cn(C2CCCN(Cc3cc4ccccc4s3)C2)nn1 (stereo not given) | . | . | . | . | . | -4%
COc1ccc(-c2nc(Cn3c(SCc4cccc(F)c4)nc4ccncc43)c(C)o2)cc1OC | -16% | -1 | i | -107* | -2% | -2%
Cc1ccc(-c2cc(-c3nnc(SCC(=O)N(C)CCC#N)n3N)c3ccccc3n2)cc1 | -18% | 7 | -115%* | 4 | 0% | 2%
COc1ccc(CCN2CCCC(CN(C)Cc3cc(OC)ccc3OC)C2)cc1 (stereo not given) | 3% | 70 | i | -40 | 5% | -5%
OC1(c2cccnc2)CCN(Cc2ccc3c(c2)CN(Cc2cccc(C(F)(F)F)c2)CCO3)CC1 | . | . | . | . | . | -3%
COc1cccc(C(=O)C2CCCN(Cc3cccc(OCCO)c3)C2)c1 (stereo not given) | -5% | 3 | i | 11 | ? | -1%
COc1ccc(CCN2CCCC(CN(C)Cc3cccc(OC)c3)C2)cc1 (stereo not given) | -3% | -25 | i | -74* | 18% | 3%
Cc1c(C(=O)NCC2(N3CCCCC3)CCCC2)cnn1-c1nccc(-c2ccccc2F)n1 | . | . | . | . | . | -2%
O=c1cc(/C=C/c2ccc([N+](=O)[O-])cc2)c2ccccc2[nH]1 | . | . | . | . | . | -4%
COC(=O)C1=C(C)NC(C)=C(C(=O)OCCSc2ccccc2)C1C (stereo not given) | . | . | . | . | . | -2%
O=C(NNS(=O)(=O)c1ccc([N+](=O)[O-])cc1)C(=O)Nc1cccc(C(=O)O)c1 | 6% | -112* | i | 14 | -1% | -3%
COc1cccc(NC(=O)CN(C)C(=O)c2cc(-c3ccc(F)cc3)nc3ccccc23)c1 | 40µM* | 7 | i | -27 | -18% | -4%
CCOC(=O)C1(CCc2ccccc2)CCN(Cc2ccn[nH]2)CC1 | -6% | 9 | i | ? | 6% | -3%
N=C1C(c2ccccc2)=C(O)CN1c1cccc(S(=O)(=O)N2CCCCC2)c1 | ? | -225* | i | 6 | 0% | -3%
NS(=O)(=O)c1ccc(CNC(=O)c2cc(-c3cccnc3)nc3ccccc23)cc1 | 6% | 0 | i | -159* | -12%[15.4 µM] | -7%
CCCN1CCC(=O)N([C@H](CSc2ccc(OC)cc2)c2ccccc2)CC1 | 8% | -39 | i | -93* | -27% | 1%
CCC1CN(Cc2cccn2-c2ccccn2)Cc2cc(OC)ccc2O1 (stereo not given) | . | . | . | . | . | 3%
C=CCSc1nnc2c(n1)OC(c1c(C)[nH]n(-c3ccccc3)c1=O)Nc1ccccc1-2 (stereo not given) | 25µM* | -5 | i | 7 | 9% | 2%
CN(CC(O)COC(c1ccccc1)c1ccccc1)C1CCCCC1 (stereo not given) | 12% | 10 | i | -49 | -26%[15.4 µM] | -3%
SMILES | gsp antagonist | hERG WT inh | Akt phos inh | KCNH2 3.1 block | gsp ag | GRP78 ERSR act
CC(=O)Nc1ccc(S(=O)(=O)NCCC(=O)OCc2nnc(-c3ccccc3)o2)cc1 | 12% | -2 | i | 4 | 1% | -1%
COCC1CCCN(Cc2ccc3c(c2)CN(C(=O)c2cnn(C(C)C)c2)CCO3)C1 (stereo not given) | . | . | . | . | . | -2%
COc1ccc(OC)c(C(=O)NC(CC(N)=O)c2ccc(NCC3CC3)c([N+](=O)[O-])c2)c1 (stereo not given) | 0% | 1 | i | -121* | -11% | -7%
CCn1c(N2CCN(S(=O)(=O)c3ccc(Cl)cc3)CC2)nc2ccccc21 | 32µM* | -1 | i | -6 | -8%[15.4 µM] | -7%
CCC(C)(C)n1nnnc1C(c1ccc(OC)c(OC)c1)N1CCN(c2cccc(OC)c2)CC1 (stereo not given) | 4%[15.4 µM] | 5 | i | 9 | 1% | 0%
CC(=O)c1ccc(NC(=O)c2ccc3c(=O)n4c(nc3c2)CCCCC4)cc1 | ? | -7 | i | 4 | -30% | 1%
C=CCOC(=O)/C(=C/c1cccc2ccccc12)NC(=O)c1ccccc1 | -43% | -275* | i | -25 | -11% | 3%
COc1ccc2[nH]c(=O)c(CN(Cc3ccco3)C(c3nnnn3Cc3ccccc3)C(C)C)cc2c1 (stereo not given) | -36% | -1 | -105%* | -4 | 1% | -4%
CC(=NC1CCCC1)c1c(C)[nH]n(-c2nc3ccccc3s2)c1=O | -11% | -8 | -116%* | 7 | 2% | -8%
O=C(Nc1ccccc1N1CCN(C(=O)c2ccccc2)CC1)c1ccc(Cl)cc1 | ? | 32 | i | -32 | -2% | -2%
Cc1ccc(-n2[nH]c(C)c(/C=N/Nc3ccc([N+](=O)[O-])cc3[N+](=O)[O-])c2=O)cc1 | 32µM* | -3 | i | 2 | ? | -9%
CN(C)c1ccc(N=Cc2ccncc2)cc1 | . | . | . | . | . | -1%
COc1ccccc1C(=O)Oc1ccccc1C(=O)Nc1ccccc1 | -3% | -10 | i | -3 | 13% | -3%
CCOC(=O)N1CCN(C(=O)CSc2ccc3nnc(CCNC(=O)c4ccc(OC)cc4)n3n2)CC1 | 10% | -3 | i | -15 | 42% | -1%
Cc1cc(C(=O)NCC2CCC3(CCN(Cc4ccc5ccccc5c4)CC3)O2)n(C)n1 (stereo not given) | . | . | . | . | . | 0%
O=C(O)CCC(=O)N1CCc2cc(S(=O)(=O)N3CCN(c4ccc(F)cc4)CC3)ccc21 | 11% | -3 | i | -101* | -20% | -4%
CCn1c(N2CCN(C(=O)/C=C/c3ccccc3)CC2)nc2ccccc21 | -15% | ? | i | -90* | -4% | -3%
CSc1ccc(/C=N/NC(=O)CN2CCN(Cc3ccccc3)CC2)cc1 | 3% | -1 | i | -73* | -1%[15.4 µM] | -1%
OCC1(CCOc2ccccc2)CCN(Cc2ccccc2OC(F)F)CC1 | 5% | 5 | i | -99* | -149% | 2%
COCC(C)NCc1cc2ccc(OC)cc2nc1N1CCN(c2ccc(F)cc2)CC1 (stereo not given) | . | . | . | . | . | -8%
O=C(Nc1cccc(/C=C/c2ccccn2)c1)c1ccc(-n2cncn2)c([N+](=O)[O-])c1 | 40µM* | 4 | i | -4 | -2%[15.4 µM] | -6%
Brc1ccsc1-c1csc(-c2ccncc2)n1 | -3% | 6 | i | 10 | 18µM* | 3%
